TbPYK inhibitor: qHTS of Trypanosoma Brucei Inhibitors. TbPYK enzyme, Kinase-Glo Plus ATP luminescence, 45 min. actives 0.12% (n = 410,000). Potency, µM (top dose mostly 76.8 µM), hits mostly inhibitors; also: nearly all actives have a fitted effect of over 50% in size
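Quantitative HTS: titrated library compounds versus trypanosomal pyruvate kinase in TEA buffer (pH 7.2) containing KCl, MgCl2, BSA and Tween-20. Reactions were initiated with ADP, 130 uM final. Kinase-Glo Plus luminescence was read after 45 min at RT.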
Cycloheximide cs: Cycloheximide Counterscreen for Small Molecule Inhibitors of Shiga Toxin; actives 12% (n = 300,000); max response, %; cell reporter, cycloheximide protein synthesis inhibition counterscreen; in the data active = max response mostly above about 13%, no sharp cut-off; inactive = mostly below about 14%; also: read at 38.3 µM for the half of the compounds with a filed dose
LmPK inhibitor: qHTS Assay for Inhibitors of Leishmania Mexicana Pyruvate Kinase (LmPK); Potency, µM (series often up to 57.5 µM), actives largely listed as inhibitors; purified LmPK, Kinase-Glo ATP luminescence, 1 h; AID 1721, 2009; actives 0.37% (n = 290,000)
Target sequence (Q27686 whole entry, looked up): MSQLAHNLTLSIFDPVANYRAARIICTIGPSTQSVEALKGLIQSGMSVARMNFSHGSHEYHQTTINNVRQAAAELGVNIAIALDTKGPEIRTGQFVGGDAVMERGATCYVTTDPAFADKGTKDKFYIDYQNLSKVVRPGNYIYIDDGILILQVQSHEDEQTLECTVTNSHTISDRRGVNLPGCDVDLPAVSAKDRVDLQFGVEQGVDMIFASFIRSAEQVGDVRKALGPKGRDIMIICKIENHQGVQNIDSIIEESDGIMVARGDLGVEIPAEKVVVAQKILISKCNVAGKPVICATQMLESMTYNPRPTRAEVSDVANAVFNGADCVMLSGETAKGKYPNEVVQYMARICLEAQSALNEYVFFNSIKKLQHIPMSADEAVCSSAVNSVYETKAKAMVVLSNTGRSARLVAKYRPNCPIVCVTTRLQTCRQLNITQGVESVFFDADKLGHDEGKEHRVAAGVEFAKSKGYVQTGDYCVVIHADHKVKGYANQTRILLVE
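Purified LmPK (0.1 nM) with 0.5 mM PEP and 0.1 mM ADP in imidazole buffer pH 7.2 with MgCl2/KCl, 1 h at room temperature. ATP formed was read by luciferase luminescence and normalized to no-enzyme and uninhibited controls.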
RE007 growth inh: qHTS Assay for Inhibitors of the HIV-1 protein Vpr; Potency, µM (top dose mostly 92.2 µM), hits mostly inhibitors; S. pombe RE007 Vpr strain, BacTiter-Glo ATP luminescence, 24 h; actives 0.21% (n = 360,000); AID 651644, 2012; active = well fitted falling curve with a large enough effect; inconclusive = small, poorly fitted or top-dose-only effect; inactive = no such curve, though single readings can be large or run the other way; also: nearly all actives have a fitted effect of over 50% in size
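Fission yeast strain RE007, carrying one chromosomally integrated HIV-1 vpr copy, was seeded at OD 0.01 in PMG+AL medium with 23 nL pinned compound. After 24 h at 30 °C and 99% humidity, viability was read by BacTiter-Glo luminescence.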
Giardia FBPA inh: qHTS Assay for Inhibitors of Fructose-1,6-bisphosphate Aldolase from Giardia Lamblia | actives 0.71% (n = 290,000) | AID 2451, 2010 | A8B2U2 | purified Giardia FBPA | Potency, µM (series often up to 59.6 µM), most hits filed as inhibitors; also: nearly all actives have a fitted effect of over 55% in size
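Giardia FBPA (40 nM reagent) was preincubated 10 min at RT with compound (up to 57.5 uM final), then substrate plus GAPDH/TPI/NAD/arsenate coupling system with diaphorase/resazurin was added; resorufin fluorescence (525/598 nm) was read after 20 min.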
Shiga inhibitor: A qHTS for Small Molecule Inhibitors of Shiga Toxin | actives 9.2% (n = 290,000) | Vero cells, Shiga toxin protein synthesis inhibition reporter | inhibition, % at 38.7 µM; in the data active = inhibition mostly above about 28%, no sharp cut-off; inactive = mostly below about 43%
Each line names hits and unclear results; the compound was inactive in the other large screens. Only a selection was taken, and hits are over-represented in it overall. Unless noted, calls follow the shape of the dose curve; as a rule, active = well fitted curve in the direction sought with a large enough effect; inconclusive = small, poorly fitted or top-dose-only effect, or another doubt; inactive = no such curve, though single readings can be large; an effect the other way counts as inactive or inconclusive.

COc1cccc(-c2noc(CCCC(=O)N3CCOCC3)n2)c1	none
CCc1ccc(-n2c(=O)c3cccnc3n2CC(=O)Nc2cc(F)ccc2F)cc1	none (no result: Cycloheximide cs, LmPK inhibitor, RE007 growth inh, Giardia FBPA inh, Shiga inhibitor)
O=C(NC(=S)Nc1ccc(N2CCCC2)cc1)c1ccccc1[N+](=O)[O-]	Shiga inhibitor 40
Cc1cccc(-n2ncc3c(N)ncnc32)c1	Cycloheximide cs 52
Cc1ccc(C2C(C(=O)O)c3ccccc3C(=O)N2C)c(C)c1 (configuration not stated)	none
COc1ccc(C(=O)NC2CCc3ccccc32)cc1OC1CCN(C(C)C)CC1 (configuration not stated)	Cycloheximide cs 14, Shiga inhibitor 47
CCOC(=O)c1[nH]c(C)c(CN(CCc2ccccc2)S(C)(=O)=O)c1C	none
CCn1c(=O)c2cc(C(=O)N3CCN(c4cccc(OC)c4)CC3)sc2c2ccccc21	none (no result: Cycloheximide cs, LmPK inhibitor, RE007 growth inh, Giardia FBPA inh, Shiga inhibitor)
C/C(Cn1cnc([N+](=O)[O-])n1)=N\NC(=O)c1ccccc1F	none (no result: Cycloheximide cs, LmPK inhibitor, Giardia FBPA inh, Shiga inhibitor)
COc1ccc(C2CC(c3c(O)n(C4CCCCC4)c(=O)[nH]c3=O)=Nc3ccccc3S2)cc1 (configuration not stated)	none (no result: Cycloheximide cs, LmPK inhibitor, RE007 growth inh, Giardia FBPA inh, Shiga inhibitor)
N/C(CN1CCSCC1)=N\OCc1c(F)cccc1Cl	Shiga inhibitor 48.9
Cc1nc(N2CCOCC2)c2c(C(=O)N3CCN(c4cccc(C)c4C)CC3)c(C)oc2n1	none (no result: Cycloheximide cs, LmPK inhibitor, RE007 growth inh, Giardia FBPA inh, Shiga inhibitor)
COc1ccc(/C=N/NC(=O)c2ccc(C)nc2)cc1O	none
COC(=O)c1cc(Nc2nc3ccccc3nc2NS(=O)(=O)c2ccc(C)cc2)ccc1Cl	none (no result: Cycloheximide cs, LmPK inhibitor, RE007 growth inh, Giardia FBPA inh, Shiga inhibitor)
CCCCN1CN(S(=O)(=O)c2cccs2)c2nc3ccccc3nc21	none (no result: TbPYK inhibitor, RE007 growth inh)
O=c1c(-c2cccc(F)c2)nc2cncnc2n1C1CC1	none (no result: Cycloheximide cs, LmPK inhibitor, RE007 growth inh, Shiga inhibitor)
NCC[C@H](O)C(=O)N[C@@H]1C[C@H](N)[C@@H](O[C@H]2O[C@H](CN)CC[C@H]2N)[C@H](O)[C@H]1O[C@H]1O[C@H](CO)[C@@H](O)[C@H](N)[C@H]1O	none (no result: Cycloheximide cs, LmPK inhibitor, RE007 growth inh, Giardia FBPA inh, Shiga inhibitor)
CC(=O)C1(C)CC2(CC(C)(C)OC2=O)C(=O)O1 (configuration not stated)	none (no result: TbPYK inhibitor, Cycloheximide cs, LmPK inhibitor, RE007 growth inh, Shiga inhibitor)
O=C(Nc1cccc(O)c1)c1ccc(Br)cc1	Cycloheximide cs 45.1, Shiga inhibitor 69.4
CC(=O)Nc1ccc(NC(=O)c2ccccc2F)cc1	Cycloheximide cs 20, Shiga inhibitor 58
CCn1c2ccccc2c2nc3cc(C(=O)O)ccc3nc21	Cycloheximide cs 35, Shiga inhibitor 126
Fc1ccc(-c2nc(Nc3ccc(F)c(Cl)c3)nc3c2COc2ccccc2-3)cc1	none (no result: Cycloheximide cs, LmPK inhibitor, RE007 growth inh, Giardia FBPA inh, Shiga inhibitor)
CC(=O)Nc1ccc(C(=O)OCc2ccc(F)cc2)cc1	none
COc1ccc(CCNC(=O)CCc2c(C)c3cc4c(C)c(C)oc4cc3oc2=O)cc1OC	none (no result: Cycloheximide cs, LmPK inhibitor, RE007 growth inh, Giardia FBPA inh, Shiga inhibitor)
CS(=O)(=O)N1CCN(c2nc(-c3ccccc3)cs2)CC1	Cycloheximide cs 27.4
Cc1cc(C(=O)CSc2n[nH]c(N)n2)c(C)n1-c1ccc(F)cc1	Cycloheximide cs 40, Shiga inhibitor 61
N#Cc1c[nH]n2c(NC3CCCCC3)c(-c3ccccc3F)nc12	none (no result: Cycloheximide cs, LmPK inhibitor, RE007 growth inh, Giardia FBPA inh, Shiga inhibitor)
Cc1cc(C)n2nc(SCC(=O)Nc3ccccc3F)nc2n1	none (no result: Cycloheximide cs, LmPK inhibitor, Giardia FBPA inh, Shiga inhibitor)
CCc1ccc(CN(C)C(=O)c2cc(COc3ccc(-n4cncn4)cc3)on2)cc1	Cycloheximide cs 18.5
CSc1ccccc1OCc1cc(C(=O)N(C)Cc2ccc3nsnc3c2)no1	Cycloheximide cs 52, Shiga inhibitor 100
CC(=O)c1sc(NC(=O)c2ccco2)nc1-c1ccccc1	Cycloheximide cs 21.4, Shiga inhibitor 64.6
CC(C)c1c(C(=O)N/N=C/c2ccc3c(c2)OCO3)nnn1-c1nonc1N	none
CSCC[C@H](N)C(=O)N[C@@H](C)C(=O)NCC(=O)N[C@@H](CCCN=C(N)N)C(=O)N[C@@H](CO)C(=O)NCC(=O)N[C@@H](CC(=O)O)C(=O)N[C@@H](CO)C(=O)N[C@@H](CC(=O)O)C(=O)N[C@@H](CCC(=O)O)C(=O)N[C@@H](CC(=O)O)C(=O)N[C@@H](CC(C)C)C(=O)N[C@@H](CC(C)C)C(=O)N[C@@H](CCCCN)C(=O)N[C@@H](C)C(=O)N[C@H](C(=O)O)C(C)C	none (no result: TbPYK inhibitor, LmPK inhibitor, RE007 growth inh)
N#Cc1nc(COc2ccc(Cl)cc2Cl)oc1N1CCN(c2ccccc2)CC1	none
CCCC[C@@H](C=O)NC(=O)[C@H](CC(C)C)NC(=O)[C@H](CC(C)C)NC(C)=O	Cycloheximide cs 41.9, Shiga inhibitor 77.5 (no result: TbPYK inhibitor, LmPK inhibitor, RE007 growth inh)
